Source: the supplement of paper PMC12350171
Structures can show the parent of a compound that is named as a salt.

These molecules were tested on Haemophilus parainfluenzae (assay: growth AUC normalised to DMSO control (fraction of control); higher = less growth inhibition, active = hit call of the paper). Conditions: 20 µM;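 active = AUC significantly below DMSO controls by Student t-fit with adjusted P under 0.01; inactive = not significantly reduced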.
In short: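 Three biological replicates were carried out, with OD578 read hourly for 24 h. Before inoculation at a starting OD578 of 0.01, pathogens were passaged anaerobically twice; plates were pre-reduced mGAM containing 20 μM compound and 1% DMSO, sealed with breathable membranes, and the Haemophilus parainfluenzae medium carried added hemin and NAD. Area under each growth curve was calculated by the trapezoidal rule up to the exponential-to-stationary transition and normalised to DMSO controls on the same plate.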

SMILES	growth AUC normalised to DMSO control
C[C@]12CC[C@H]3C(=CCc4cc(O)ccc43)[C@@H]1CCC2=O [Equilin]	1.02 (inactive)
CC(C)(C)NC[C@H](O)COc1ccccc1C1CCCC1 [Penbutolol sulfate]	1.02 (inactive)
CCC(C)n1ncn(-c2ccc(N3CCN(c4ccc(OCC5COC(Cn6cncn6)(c6ccc(Cl)cc6Cl)O5)cc4)CC3)cc2)c1=O (stereo not given) [Itraconazole]	1.09 (inactive)
CC1CS(=O)(=O)CCN1/N=C/c1ccc([N+](=O)[O-])o1 (stereo not given) [Nifurtimox]	0.596 (active)
CCOC1O[C@H]([C@@H](COCc2ccccc2)OCc2ccccc2)[C@H](OCc2ccccc2)[C@H]1O (stereo not given in full) [Tribenoside]	0.941 (inactive)
CN1C2CCCC1CC(NC(=O)c1nn(C)c3ccccc13)C2 (stereo not given) [Granisetron]	1.02 (inactive)
Nc1ccc(S(=O)(=O)Nc2nccs2)cc1 [Sulfathiazole]	1.03 (inactive)
Nc1nc(=O)c2c([nH]1)NC[C@@H](CNc1ccc(C(=O)N[C@@H](CCC(=O)O)C(=O)O)cc1)N2C=O [Folinic acid calcium salt]	1 (inactive)
CNCCc1ccccn1 [Betahistine mesylate]	0.962 (inactive)
O=C(O)c1cc(=O)c2c(OCC(O)COc3cccc4oc(C(=O)O)cc(=O)c34)cccc2o1 [Cromolyn disodium salt]	1.01 (inactive)
CN(Cc1cnc2nc(N)nc(N)c2n1)c1ccc(C(=O)N[C@@H](CCC(=O)O)C(=O)O)cc1 [Amethopterin]	0.0201 (active)
COc1ccc([C@@H]2Sc3ccccc3N(CCN(C)C)C(=O)[C@@H]2OC(C)=O)cc1 [Diltiazem hydrochloride]	0.988 (inactive)
CC(CNC1CCCCC1)OC(=O)c1ccccc1 (stereo not given) [Hexylcaine hydrochloride]	0.995 (inactive)
O=C(O)c1ccccc1C(=O)Nc1ccc(S(=O)(=O)Nc2nccs2)cc1 [Phthalylsulfathiazole]	1 (inactive)
CC(=O)SCC(Cc1ccccc1)C(=O)NCC(=O)OCc1ccccc1 (stereo not given) [Racecadotril]	0.986 (inactive)
CCCCc1nc(Cl)c(CO)n1Cc1ccc(-c2ccccc2-c2nnn[nH]2)cc1 [Losartan]	1.45 (inactive)
COc1cc(C(=O)NCc2ccc(OCCN(C)C)cc2)cc(OC)c1OC [Trimethobenzamide hydrochloride]	1.05 (inactive)
CC(=O)[C@H]1CC[C@H]2[C@@H]3CC=C4C[C@@H](O)CC[C@]4(C)[C@H]3CC[C@]12C [Pregnenolone]	1.01 (inactive)
CNCCCN1c2ccccc2CCc2ccccc21 [Desipramine hydrochloride]	0.979 (inactive)
CC(C)NC[C@H](O)COc1ccc(CC(N)=O)cc1 [(S,-) Atenolol]	1.01 (inactive)
CC[C@H](C)[C@H]1O[C@]2(C=C[C@@H]1C)C[C@@H]1C[C@@H](C/C=C(\C)[C@@H](O[C@H]3C[C@H](OC)[C@@H](O[C@H]4C[C@H](OC)[C@@H](O)[C@H](C)O4)[C@H](C)O3)[C@@H](C)/C=C/C=C3\CO[C@@H]4[C@H](O)C(C)=C[C@@H](C(=O)O1)[C@]34O)O2.CO[C@H]1C[C@H](O[C@H]2[C@H](C)O[C@@H](O[C@@H]3/C(C)=C/C[C@@H]4C[C@@H](C[C@]5(C=C[C@H](C)[C@@H](C(C)C)O5)O4)OC(=O)[C@@H]4C=C(C)[C@@H](O)[C@H]5OC/C(=C\C=C\[C@@H]3C)[C@]54O)C[C@@H]2OC)O[C@@H](C)[C@@H]1O [Avermectin B1]	0.997 (inactive)
CN1CCCN=C1/C=C/c1cccs1 [Pyrantel tartrate]	0.978 (inactive)
OCCN1CCN(CCCN2c3ccccc3C=Cc3ccccc32)CC1 [Opipramol dihydrochloride]	0.911 (inactive)
NC[C@@H]1O[C@H](O[C@H]2[C@@H](O)[C@H](O[C@@H]3[C@@H](O)[C@H](N)C[C@H](N)[C@H]3O[C@H]3O[C@H](CN)[C@@H](O)[C@H](O)[C@H]3N)O[C@@H]2CO)[C@H](N)[C@@H](O)[C@@H]1O [Neomycin sulfate]	0.923 (inactive)
C[C@]12CC[C@H]3[C@@H](CCC4=CC(=O)CC[C@@]43C)[C@@H]1CC[C@@H]2C(=O)CO [Deoxycorticosterone]	1.04 (inactive)
